Test results reported in ChEMBL document CHEMBL2218924, “A broad activity screen in support of a chemogenomic map for kinase signalling research and drug discovery” (Biochem J, 2013).

Experiments:
[1] = target: Vascular endothelial growth factor receptor 3 (Homo sapiens) (UniProt P35916); conditions: at 10 µM
[2] = target: Macrophage colony-stimulating factor 1 receptor (Homo sapiens) (UniProt P07333); conditions: at 1 µM
[3] = target: Macrophage colony-stimulating factor 1 receptor (Homo sapiens) (UniProt P07333); conditions: at 10 µM
[4] = target: Tyrosine-protein kinase Fyn (Homo sapiens) (UniProt P06241); conditions: at 1 µM
[5] = target: Tyrosine-protein kinase Fyn (Homo sapiens) (UniProt P06241); conditions: at 10 µM
[6] = target: T1, Mitogen-activated protein kinase kinase kinase kinase 2 (Homo sapiens) (UniProt Q12851); conditions: at 1 µM
T1 sequence (whole entry): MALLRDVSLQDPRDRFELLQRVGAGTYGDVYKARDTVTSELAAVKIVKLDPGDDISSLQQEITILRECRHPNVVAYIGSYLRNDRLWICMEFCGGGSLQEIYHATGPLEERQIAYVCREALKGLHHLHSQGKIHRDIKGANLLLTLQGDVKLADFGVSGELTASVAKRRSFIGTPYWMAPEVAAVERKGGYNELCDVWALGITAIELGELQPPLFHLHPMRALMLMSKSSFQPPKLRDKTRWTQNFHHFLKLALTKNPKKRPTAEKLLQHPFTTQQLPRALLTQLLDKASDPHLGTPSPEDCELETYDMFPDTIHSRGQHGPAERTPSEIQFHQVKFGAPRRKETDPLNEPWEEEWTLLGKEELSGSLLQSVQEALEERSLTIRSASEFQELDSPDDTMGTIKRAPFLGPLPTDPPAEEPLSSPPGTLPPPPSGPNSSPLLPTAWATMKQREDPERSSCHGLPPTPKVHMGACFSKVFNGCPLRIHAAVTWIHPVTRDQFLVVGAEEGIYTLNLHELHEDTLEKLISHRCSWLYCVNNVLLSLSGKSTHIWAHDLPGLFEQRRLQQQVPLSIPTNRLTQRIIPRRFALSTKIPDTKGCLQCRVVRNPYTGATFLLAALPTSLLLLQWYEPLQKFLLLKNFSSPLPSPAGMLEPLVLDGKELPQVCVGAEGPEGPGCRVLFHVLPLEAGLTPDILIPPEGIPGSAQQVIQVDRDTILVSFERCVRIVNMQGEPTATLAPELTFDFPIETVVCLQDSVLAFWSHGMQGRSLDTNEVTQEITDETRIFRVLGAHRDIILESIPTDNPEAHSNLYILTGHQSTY

[7] = target: T1, Mitogen-activated protein kinase kinase kinase kinase 2 (Homo sapiens); conditions: at 10 µM
[8] = target: G protein-coupled receptor kinase 5 (Homo sapiens) (UniProt P34947); conditions: at 10 µM
[9] = target: G protein-coupled receptor kinase 6 (Homo sapiens) (UniProt P43250); conditions: at 10 µM
[10] = target: T2, Rhodopsin kinase GRK7 (Homo sapiens) (UniProt Q8WTQ7); conditions: at 1 µM
T2 sequence (whole entry): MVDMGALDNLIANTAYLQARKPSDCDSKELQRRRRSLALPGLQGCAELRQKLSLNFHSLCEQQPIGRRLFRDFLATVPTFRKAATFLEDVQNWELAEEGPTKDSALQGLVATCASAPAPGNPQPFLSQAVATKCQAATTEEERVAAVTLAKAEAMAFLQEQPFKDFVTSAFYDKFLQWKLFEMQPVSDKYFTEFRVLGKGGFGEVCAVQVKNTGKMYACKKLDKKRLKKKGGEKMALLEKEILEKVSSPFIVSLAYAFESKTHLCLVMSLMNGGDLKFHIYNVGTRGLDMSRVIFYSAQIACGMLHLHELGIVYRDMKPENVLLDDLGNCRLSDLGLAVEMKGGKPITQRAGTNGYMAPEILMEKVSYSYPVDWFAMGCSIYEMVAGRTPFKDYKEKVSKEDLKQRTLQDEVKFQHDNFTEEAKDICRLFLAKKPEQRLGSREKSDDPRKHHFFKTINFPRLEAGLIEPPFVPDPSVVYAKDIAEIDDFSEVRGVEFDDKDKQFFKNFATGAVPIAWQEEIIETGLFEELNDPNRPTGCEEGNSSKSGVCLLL

[11] = target: T2, Rhodopsin kinase GRK7 (Homo sapiens); conditions: at 10 µM
[12] = target: Glycogen synthase kinase-3 alpha (Homo sapiens) (UniProt P49840); conditions: at 1 µM
[13] = target: Glycogen synthase kinase-3 alpha (Homo sapiens) (UniProt P49840); conditions: at 10 µM
[14] = target: Glycogen synthase kinase-3 beta (Homo sapiens) (UniProt P49841); conditions: at 1 µM
[15] = target: Glycogen synthase kinase-3 beta (Homo sapiens) (UniProt P49841); conditions: at 10 µM
[16] = target: Homeodomain-interacting protein kinase 1 (Homo sapiens) (UniProt Q86Z02); conditions: at 1 µM
[17] = target: Homeodomain-interacting protein kinase 1 (Homo sapiens) (UniProt Q86Z02); conditions: at 10 µM
[18] = target: Homeodomain-interacting protein kinase 2 (Homo sapiens) (UniProt Q9H2X6); conditions: at 1 µM
[19] = target: Homeodomain-interacting protein kinase 2 (Homo sapiens) (UniProt Q9H2X6); conditions: at 10 µM
[20] = target: Homeodomain-interacting protein kinase 3 (Homo sapiens) (UniProt Q9H422); conditions: at 1 µM
Sequence of Homeodomain-interacting protein kinase 3 (Homo sapiens) (Q9H422 whole entry, looked up): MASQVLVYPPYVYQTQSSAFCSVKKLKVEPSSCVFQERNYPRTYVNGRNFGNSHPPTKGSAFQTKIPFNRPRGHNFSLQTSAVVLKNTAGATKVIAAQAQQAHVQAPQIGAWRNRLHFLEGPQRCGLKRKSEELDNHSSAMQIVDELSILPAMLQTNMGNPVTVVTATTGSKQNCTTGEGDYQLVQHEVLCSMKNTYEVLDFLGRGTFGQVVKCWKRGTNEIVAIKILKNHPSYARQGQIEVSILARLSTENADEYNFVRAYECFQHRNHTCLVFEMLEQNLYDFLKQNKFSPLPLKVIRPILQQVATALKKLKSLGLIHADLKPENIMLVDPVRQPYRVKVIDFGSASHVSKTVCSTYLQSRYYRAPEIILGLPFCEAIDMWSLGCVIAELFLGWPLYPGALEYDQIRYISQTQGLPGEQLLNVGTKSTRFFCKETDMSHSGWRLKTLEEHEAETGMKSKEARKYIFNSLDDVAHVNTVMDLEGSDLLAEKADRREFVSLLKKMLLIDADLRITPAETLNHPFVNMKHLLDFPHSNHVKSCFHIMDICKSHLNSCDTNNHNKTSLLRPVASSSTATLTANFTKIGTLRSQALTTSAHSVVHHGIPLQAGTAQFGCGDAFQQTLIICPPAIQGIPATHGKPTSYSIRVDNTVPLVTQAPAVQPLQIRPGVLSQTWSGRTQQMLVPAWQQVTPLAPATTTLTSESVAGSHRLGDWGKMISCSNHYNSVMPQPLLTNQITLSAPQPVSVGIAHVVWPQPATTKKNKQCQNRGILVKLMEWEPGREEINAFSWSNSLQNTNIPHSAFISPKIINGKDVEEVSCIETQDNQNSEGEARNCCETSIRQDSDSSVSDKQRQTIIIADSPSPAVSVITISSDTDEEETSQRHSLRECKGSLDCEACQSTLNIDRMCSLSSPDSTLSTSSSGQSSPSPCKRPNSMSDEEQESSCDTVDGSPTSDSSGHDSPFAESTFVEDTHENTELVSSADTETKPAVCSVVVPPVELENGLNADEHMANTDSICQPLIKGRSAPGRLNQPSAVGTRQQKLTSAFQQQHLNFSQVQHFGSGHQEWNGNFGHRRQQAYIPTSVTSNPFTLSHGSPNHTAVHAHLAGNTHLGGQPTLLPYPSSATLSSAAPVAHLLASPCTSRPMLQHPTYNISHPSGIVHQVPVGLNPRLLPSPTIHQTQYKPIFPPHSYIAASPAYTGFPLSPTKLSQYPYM

Sequence of Vascular endothelial growth factor receptor 3 (Homo sapiens) (P35916 whole entry): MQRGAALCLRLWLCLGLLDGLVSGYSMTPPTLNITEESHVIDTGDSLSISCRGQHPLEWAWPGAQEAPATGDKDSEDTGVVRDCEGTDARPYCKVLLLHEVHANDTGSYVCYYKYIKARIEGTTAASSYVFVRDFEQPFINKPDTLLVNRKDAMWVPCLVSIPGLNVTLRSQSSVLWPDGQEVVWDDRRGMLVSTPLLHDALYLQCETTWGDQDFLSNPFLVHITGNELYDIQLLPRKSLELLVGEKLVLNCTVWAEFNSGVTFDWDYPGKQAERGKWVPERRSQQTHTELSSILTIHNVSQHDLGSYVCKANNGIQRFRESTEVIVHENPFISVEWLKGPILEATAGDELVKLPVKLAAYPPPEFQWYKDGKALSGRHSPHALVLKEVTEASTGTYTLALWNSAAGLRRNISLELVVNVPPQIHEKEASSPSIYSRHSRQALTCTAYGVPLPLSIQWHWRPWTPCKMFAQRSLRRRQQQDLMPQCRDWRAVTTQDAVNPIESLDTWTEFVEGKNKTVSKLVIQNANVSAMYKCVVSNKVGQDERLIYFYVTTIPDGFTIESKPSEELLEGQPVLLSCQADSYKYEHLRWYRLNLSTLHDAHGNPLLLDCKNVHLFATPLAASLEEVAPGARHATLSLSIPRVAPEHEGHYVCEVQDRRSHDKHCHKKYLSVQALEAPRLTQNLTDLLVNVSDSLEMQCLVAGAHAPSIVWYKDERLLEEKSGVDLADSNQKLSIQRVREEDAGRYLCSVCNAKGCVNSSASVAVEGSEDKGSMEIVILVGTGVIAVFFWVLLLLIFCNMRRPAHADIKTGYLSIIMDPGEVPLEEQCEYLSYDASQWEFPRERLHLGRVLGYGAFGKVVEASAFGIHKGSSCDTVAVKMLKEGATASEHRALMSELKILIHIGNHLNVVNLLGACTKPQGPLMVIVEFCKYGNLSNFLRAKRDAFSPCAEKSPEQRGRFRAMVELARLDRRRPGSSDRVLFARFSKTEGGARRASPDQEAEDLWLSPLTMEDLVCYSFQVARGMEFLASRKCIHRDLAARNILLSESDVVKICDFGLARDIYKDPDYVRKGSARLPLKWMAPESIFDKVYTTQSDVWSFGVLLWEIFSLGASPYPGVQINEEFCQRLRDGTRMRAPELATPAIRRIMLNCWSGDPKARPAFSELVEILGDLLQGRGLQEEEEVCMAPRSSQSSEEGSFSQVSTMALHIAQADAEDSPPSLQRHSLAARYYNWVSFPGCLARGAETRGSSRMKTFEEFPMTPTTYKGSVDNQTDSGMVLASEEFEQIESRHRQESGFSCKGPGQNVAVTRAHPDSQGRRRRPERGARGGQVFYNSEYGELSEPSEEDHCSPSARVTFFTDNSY
Sequence of G protein-coupled receptor kinase 5 (Homo sapiens) (P34947 whole entry, looked up): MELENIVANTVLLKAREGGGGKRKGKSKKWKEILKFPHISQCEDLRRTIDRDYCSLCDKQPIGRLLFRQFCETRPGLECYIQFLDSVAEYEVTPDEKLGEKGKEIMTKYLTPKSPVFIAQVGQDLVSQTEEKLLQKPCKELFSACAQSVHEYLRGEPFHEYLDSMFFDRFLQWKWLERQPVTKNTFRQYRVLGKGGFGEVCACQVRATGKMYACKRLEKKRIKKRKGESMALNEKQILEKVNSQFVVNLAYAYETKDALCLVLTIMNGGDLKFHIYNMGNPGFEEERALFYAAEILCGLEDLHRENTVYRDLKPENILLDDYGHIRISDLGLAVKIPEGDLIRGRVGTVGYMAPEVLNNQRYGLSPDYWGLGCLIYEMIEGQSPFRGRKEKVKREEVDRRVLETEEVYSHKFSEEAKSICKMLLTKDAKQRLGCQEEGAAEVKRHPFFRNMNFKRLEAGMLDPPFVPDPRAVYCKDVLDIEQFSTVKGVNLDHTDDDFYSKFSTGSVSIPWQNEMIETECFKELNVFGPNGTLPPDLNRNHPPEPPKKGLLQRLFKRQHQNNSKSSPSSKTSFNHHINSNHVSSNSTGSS
Sequence of Tyrosine-protein kinase Fyn (Homo sapiens) (P06241 2-537 limits assumed): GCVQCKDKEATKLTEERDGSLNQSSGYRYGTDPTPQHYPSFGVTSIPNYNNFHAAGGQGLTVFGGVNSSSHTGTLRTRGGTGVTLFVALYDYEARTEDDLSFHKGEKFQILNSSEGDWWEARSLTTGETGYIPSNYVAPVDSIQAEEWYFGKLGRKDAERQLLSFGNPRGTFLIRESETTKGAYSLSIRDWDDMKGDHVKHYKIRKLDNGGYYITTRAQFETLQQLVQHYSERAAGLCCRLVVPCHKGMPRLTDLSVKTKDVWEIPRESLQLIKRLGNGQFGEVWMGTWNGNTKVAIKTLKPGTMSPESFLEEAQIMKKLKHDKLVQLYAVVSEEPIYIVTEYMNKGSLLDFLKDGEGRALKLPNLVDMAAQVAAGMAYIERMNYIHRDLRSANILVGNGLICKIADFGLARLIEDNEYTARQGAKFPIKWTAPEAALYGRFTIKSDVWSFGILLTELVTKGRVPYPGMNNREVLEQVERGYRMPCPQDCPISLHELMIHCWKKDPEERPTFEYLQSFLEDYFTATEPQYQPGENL
Sequence of Macrophage colony-stimulating factor 1 receptor (Homo sapiens) (P07333 whole entry): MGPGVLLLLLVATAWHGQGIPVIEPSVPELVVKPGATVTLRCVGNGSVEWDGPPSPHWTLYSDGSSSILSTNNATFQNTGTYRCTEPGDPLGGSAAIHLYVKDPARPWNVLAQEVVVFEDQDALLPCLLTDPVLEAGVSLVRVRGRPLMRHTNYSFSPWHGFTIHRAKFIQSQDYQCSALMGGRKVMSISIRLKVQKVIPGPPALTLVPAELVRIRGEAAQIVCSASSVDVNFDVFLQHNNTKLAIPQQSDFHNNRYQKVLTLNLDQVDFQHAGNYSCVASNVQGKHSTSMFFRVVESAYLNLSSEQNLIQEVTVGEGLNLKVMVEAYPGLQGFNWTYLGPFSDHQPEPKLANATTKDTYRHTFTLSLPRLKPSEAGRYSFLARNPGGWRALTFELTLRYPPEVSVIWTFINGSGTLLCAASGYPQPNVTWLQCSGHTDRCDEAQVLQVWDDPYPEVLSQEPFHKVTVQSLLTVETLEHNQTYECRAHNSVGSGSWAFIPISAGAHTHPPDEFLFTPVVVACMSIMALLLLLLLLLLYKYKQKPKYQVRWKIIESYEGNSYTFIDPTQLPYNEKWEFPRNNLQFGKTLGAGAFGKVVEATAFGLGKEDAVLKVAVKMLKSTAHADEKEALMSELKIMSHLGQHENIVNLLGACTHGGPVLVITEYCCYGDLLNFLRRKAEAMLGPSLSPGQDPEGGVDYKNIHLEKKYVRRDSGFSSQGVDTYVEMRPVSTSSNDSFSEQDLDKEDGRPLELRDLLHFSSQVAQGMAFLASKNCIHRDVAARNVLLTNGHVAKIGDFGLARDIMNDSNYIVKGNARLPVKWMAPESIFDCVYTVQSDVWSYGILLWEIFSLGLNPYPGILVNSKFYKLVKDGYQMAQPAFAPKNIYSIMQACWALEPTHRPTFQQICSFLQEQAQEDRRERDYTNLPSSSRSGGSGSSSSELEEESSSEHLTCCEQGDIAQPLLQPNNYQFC
Sequence of Glycogen synthase kinase-3 beta (Homo sapiens) (P49841 whole entry, looked up): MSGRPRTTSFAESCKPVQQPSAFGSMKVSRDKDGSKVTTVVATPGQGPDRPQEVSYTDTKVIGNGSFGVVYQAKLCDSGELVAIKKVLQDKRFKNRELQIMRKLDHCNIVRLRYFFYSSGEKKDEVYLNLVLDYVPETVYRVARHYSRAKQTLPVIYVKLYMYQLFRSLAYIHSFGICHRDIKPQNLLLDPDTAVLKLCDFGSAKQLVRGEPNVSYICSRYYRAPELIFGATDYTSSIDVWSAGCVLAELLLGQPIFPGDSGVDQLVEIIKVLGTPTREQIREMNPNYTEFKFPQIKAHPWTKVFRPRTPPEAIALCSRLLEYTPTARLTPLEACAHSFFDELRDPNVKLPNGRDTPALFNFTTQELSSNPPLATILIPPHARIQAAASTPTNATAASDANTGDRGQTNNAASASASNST

Structure (SMILES)	residual activity [1] [%]	residual activity [2] [%]	residual activity [3] [%]	residual activity [4] [%]	residual activity [5] [%]	residual activity [6] [%]	residual activity [7] [%]	residual activity [8] [%]	residual activity [9] [%]	residual activity [10] [%]	residual activity [11] [%]	residual activity [12] [%]	residual activity [13] [%]	residual activity [14] [%]	residual activity [15] [%]	residual activity [16] [%]	residual activity [17] [%]	residual activity [18] [%]	residual activity [19] [%]	residual activity [20] [%]
N#C/C(=C(\N)Sc1ccc(N)cc1)c1ccccc1C(F)(F)F	64	86	68	71	13	69	72	95	93	97	91	89	87	99	96	109	101	99	92	93
O=C(O)c1ccc2c3c1cccc3c(=O)n1c3ccccc3nc21	43	102	75	80	59	38	21	70	91	102	80	98	35	98	41	104	69	70	24	101
O=C1NC(=O)c2c1c1c3ccccc3[nH]c1c1[nH]c3cc(Br)ccc3c21	3	78	68	85	62	88	74	89	89	96	79	92	30	103	57	102	96	101	85	92
Ic1cccc(CSc2nnc(-c3ccncc3)o2)c1	15	71	53	71	84	49	35	89	83	88	76	32	10	43	33	101	91	76	54	96
CO[C@H]1[C@@H](OC)C[C@H](C)[C@@H](OC)C2=CC(=O)C=C(NC(=O)/C(C)=C/C=C/[C@H](OC)[C@@H](OC(N)=O)/C(C)=C/[C@@H]1C)C2=O	89	131	112	88	96	92	81	102	89	100	92	100	109	92	104	102	104	108	92	100
Cc1nc(-c2ccccc2)c(-c2ccncc2)o1	0	90	86	90	69	91	77	107	97	105	103	92	85	111	78	107	102	94	77	97
CCN(CC)CCCCN1c2ccccc2Oc2ccc(Cl)cc21	102	124	127	102	108	109	91	97	98	111	95	133	124	103	129	103	113	108	96	97
O=C1NC(=O)c2cc(Nc3ccc(F)cc3)c(Nc3ccc(F)cc3)cc21	65	75	54	68	50	81	71	90	81	93	77	84	40	69	27	93	99	94	84	97
c1ccc2c(-c3ccncc3)c[nH]c2c1	60	110	92	89	78	86	50	97	83	96	79	–	135	94	88	95	98	100	85	95
N#Cc1cnc2cnc(NCc3cccnc3)cc2c1Nc1ccc(F)c(Cl)c1	2	58	60	87	74	–	3	91	–	120	94	46	39	62	42	–	–	94	84	–
Cc1cc(Nc2nc(-c3ccccc3)nc3ccccc23)n[nH]1	1	4	0	2	-2	38	6	–	65	55	14	9	3	20	10	95	35	64	13	–
c1ccc(-c2n[nH]c3c2oc2ccccc23)cc1	1	6	1	86	51	84	30	94	86	95	64	–	–	95	67	–	–	98	58	92
CC[n+]1c(/C=C/N(C)c2ccccc2)n(-c2ccccc2)c2ccc(-c3nc4ccccc4s3)cc21	52	93	71	101	60	103	73	91	93	112	97	122	–	109	116	102	93	95	77	99
Nc1cccc(-c2cc3c(Oc4cccc(O)c4)ncnc3[nH]2)c1	0	3	-1	0	-2	42	8	93	93	92	91	27	3	22	6	–	–	95	54	–
CN(C)CCCn1cc(C2=C(c3c[nH]c4ccccc34)C(=O)NC2=O)c2ccccc21	–	50	30	102	70	75	22	9	32	58	7	18	2	24	3	90	53	69	21	87
Oc1ccc(Nc2nc(-c3ccc(Cl)cc3)cs2)cc1	21	72	43	87	68	97	60	100	102	103	103	97	88	131	114	–	95	92	89	105
CC(C)n1cnc2c(NCc3ccccc3)nc(NCCCO)nc21	68	101	77	93	1	87	75	93	87	94	74	105	101	134	114	111	92	100	90	96
Cc1ccc(NC2=CC(=O)c3sc(C)nc3C2=O)cc1	84	96	79	82	93	86	–	99	85	84	89	119	106	117	118	100	90	97	98	92
O=C1Nc2ccc(Br)cc2/C1=C\c1cc2c([nH]1)CCCC2	1	11	3	–	–	24	42	100	–	–	–	113	122	–	–	–	99	82	–	97
COc1ccc(CNc2nc(N(CCO)CCO)nc3c2ncn3C(C)C)cc1	30	91	69	70	90	78	78	93	86	76	69	74	75	91	102	102	88	98	82	105
c1ccc(-c2n[nH]cc2-c2ccnc3ccccc23)nc1	10	71	76	94	22	43	27	103	87	93	87	–	–	85	–	98	105	98	101	100
Cc1cccc(-c2[nH]c(C(C)(C)C)nc2-c2ccc3c(c2)OCO3)n1	90	–	–	105	93	96	83	103	87	97	97	–	–	104	93	93	102	97	96	–
CC(=O)c1ccc(N2CCOCC2)cc1O	88	–	–	80	96	91	89	86	91	95	90	–	–	101	109	97	104	100	94	95
CO[C@H]1C[C@@H]2CC[C@@H](C)[C@@](O)(O2)C(=O)C(=O)N2CCCC[C@H]2C(=O)O[C@H]([C@H](C)C[C@@H]2CC[C@@H](O)[C@H](OC)C2)CC(=O)[C@H](C)/C=C(\C)[C@@H](O)[C@@H](OC)C(=O)[C@H](C)C[C@H](C)/C=C/C=C/C=C/1C	106	85	65	88	95	85	79	99	83	94	86	117	193	96	–	91	101	103	99	91
N#CC(C#N)=C(N)/C(C#N)=C/c1ccc(O)cc1	95	79	86	–	91	84	61	–	95	98	91	–	–	83	88	97	99	91	78	–
O=C1NC(=O)/C(=C/c2ccc3c(c2)OC(F)(F)O3)S1	83	56	72	93	79	106	87	101	87	107	93	100	92	93	90	99	98	104	76	89
Cn1nc2c3c(cccc31)C(=O)c1ccccc1-2	16	72	51	65	3	60	19	98	–	92	81	86	74	108	107	105	96	79	36	90
CCC(=O)Nc1ccc2ncnc(Nc3cccc(Br)c3)c2c1	65	94	61	85	67	77	69	93	83	96	86	125	142	108	96	98	105	104	103	92
COc1cc2ncnc(Nc3ccc(NC(=O)c4ccccc4)cc3)c2cc1OC	14	84	79	100	48	–	70	89	94	110	95	–	–	97	104	102	97	99	87	101
